Reference: PubChem BioAssay (EPA / NIEHS)
Inconclusive results are not listed. The source made the active and inactive calls. Rule for the calls, unless noted: active = hit-call score of the fitted dose curve at least 0.9, where 1 is the maximum; inconclusive = response in the unintended direction; inactive = score below 0.9.

How the values were obtained:
[1] = molecular target: Bile acid receptor (Homo sapiens) (UniProt Q96RI1); test: ATG_IR1_CIS: Attagene CIS-FACTORIAL HepG2 Assay for human Nuclear Receptor Subfamily 1 Group H Member 4 (NR1H4), IR1 submotif (AID 2282946; active = hit-call score of the fitted dose curve at least 0.9, where 1 is the maximum; inactive = score below 0.9); conditions: IR1 reporter transcription, actives raise or lower the signal
Chain of Bile acid receptor (Homo sapiens) (Q96RI1 whole entry, looked up, the tested form may be a part): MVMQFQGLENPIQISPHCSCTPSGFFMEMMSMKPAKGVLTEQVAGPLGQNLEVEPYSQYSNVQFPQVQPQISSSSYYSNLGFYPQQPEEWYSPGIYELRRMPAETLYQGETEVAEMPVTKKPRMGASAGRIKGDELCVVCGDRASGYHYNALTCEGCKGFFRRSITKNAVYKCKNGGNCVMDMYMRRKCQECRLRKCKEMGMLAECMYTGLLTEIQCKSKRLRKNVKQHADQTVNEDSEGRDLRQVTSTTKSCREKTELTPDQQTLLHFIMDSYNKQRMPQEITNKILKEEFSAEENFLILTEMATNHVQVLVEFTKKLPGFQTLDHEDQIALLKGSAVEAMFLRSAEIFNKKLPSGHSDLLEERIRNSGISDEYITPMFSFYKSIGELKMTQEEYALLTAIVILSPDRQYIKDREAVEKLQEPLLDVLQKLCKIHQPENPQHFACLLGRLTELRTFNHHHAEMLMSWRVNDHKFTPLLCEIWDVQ
Outline: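 Fluorescence of capillary-separated, HpaI-digested RT-PCR reporter products gave IR1-element mRNA induction in HepG2 cells 24 h after dosing. Endogenous transcription factors drove the cis-regulated reporters; activity was fitted bidirectionally against DMSO.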

[2] = molecular target: Glucocorticoid receptor (Homo sapiens) (UniProt P04150); test: ATG_GR_TRANS: Attagene TRANS-FACTORIAL HepG2 Assay for human Glucocorticoid Receptor (GR) (AID 2282978); conditions: HepG2 Attagene TRANS GR reporter, mRNA transcription;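 note: activators score as hits since higher reporter transcript over DMSO is fitted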
Chain of Glucocorticoid receptor (Homo sapiens) (P04150 whole entry, looked up, the tested form may be a part): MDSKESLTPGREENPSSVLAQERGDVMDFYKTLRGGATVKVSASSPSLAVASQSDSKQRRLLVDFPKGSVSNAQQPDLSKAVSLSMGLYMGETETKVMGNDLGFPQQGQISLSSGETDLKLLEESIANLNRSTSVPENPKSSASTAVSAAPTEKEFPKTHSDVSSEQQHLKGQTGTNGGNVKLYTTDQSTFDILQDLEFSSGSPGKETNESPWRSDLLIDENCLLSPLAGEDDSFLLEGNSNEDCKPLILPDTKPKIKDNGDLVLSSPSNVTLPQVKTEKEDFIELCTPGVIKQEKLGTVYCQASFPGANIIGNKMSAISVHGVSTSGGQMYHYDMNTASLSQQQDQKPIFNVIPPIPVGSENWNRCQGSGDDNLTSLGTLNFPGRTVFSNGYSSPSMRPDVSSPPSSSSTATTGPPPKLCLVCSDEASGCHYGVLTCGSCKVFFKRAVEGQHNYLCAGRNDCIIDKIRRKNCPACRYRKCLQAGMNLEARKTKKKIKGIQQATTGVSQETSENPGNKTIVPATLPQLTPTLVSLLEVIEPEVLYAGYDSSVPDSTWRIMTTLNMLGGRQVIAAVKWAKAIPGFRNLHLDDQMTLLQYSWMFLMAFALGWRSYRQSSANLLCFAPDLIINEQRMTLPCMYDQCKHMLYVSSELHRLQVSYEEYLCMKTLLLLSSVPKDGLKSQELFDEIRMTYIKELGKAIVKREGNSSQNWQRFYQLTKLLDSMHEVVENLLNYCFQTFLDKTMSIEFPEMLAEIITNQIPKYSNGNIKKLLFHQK
Outline: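 Fluorescent capillary-electrophoresis quantitation of reporter mRNA is the readout, taken 24 h after dosing human HepG2 cells carrying transiently transfected GAL4-UAS reporter units activated by chimeric NR-GAL4 fusions; activity scored as induction over DMSO.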

[3] = molecular target: Bile acid receptor (Homo sapiens) (UniProt Q96RI1); test: ATG_FXR_TRANS: Attagene TRANS-FACTORIAL HepG2 Assay for Farnesoid X Receptor (FXR) (AID 2282979); conditions: HepG2 Attagene TRANS FXR-GAL4 reporter transcription;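 note: hits raise reporter mRNA above DMSO so AC50 marks FXR activation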
Outline: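 HepG2 cells were transiently transfected with GAL4-UAS reporters driven by chimeric NR-Gal4 proteins and dosed for 24 h. Reporter mRNA was quantified by RT-PCR, fluorescent labelling, HpaI digestion and capillary electrophoresis, with gain of signal scored versus DMSO.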

[4] = molecular target: Oxysterols receptor LXR-beta (Homo sapiens) (UniProt P55055); test: ATG_LXRb_TRANS: Attagene TRANS-FACTORIAL HepG2 Assay for human Liver X Receptor beta (LXRb) (AID 2282981); conditions: HepG2 Attagene TRANS GAL4-LXRb reporter, mRNA
Chain of Oxysterols receptor LXR-beta (Homo sapiens) (P55055 whole entry, looked up, the tested form may be a part): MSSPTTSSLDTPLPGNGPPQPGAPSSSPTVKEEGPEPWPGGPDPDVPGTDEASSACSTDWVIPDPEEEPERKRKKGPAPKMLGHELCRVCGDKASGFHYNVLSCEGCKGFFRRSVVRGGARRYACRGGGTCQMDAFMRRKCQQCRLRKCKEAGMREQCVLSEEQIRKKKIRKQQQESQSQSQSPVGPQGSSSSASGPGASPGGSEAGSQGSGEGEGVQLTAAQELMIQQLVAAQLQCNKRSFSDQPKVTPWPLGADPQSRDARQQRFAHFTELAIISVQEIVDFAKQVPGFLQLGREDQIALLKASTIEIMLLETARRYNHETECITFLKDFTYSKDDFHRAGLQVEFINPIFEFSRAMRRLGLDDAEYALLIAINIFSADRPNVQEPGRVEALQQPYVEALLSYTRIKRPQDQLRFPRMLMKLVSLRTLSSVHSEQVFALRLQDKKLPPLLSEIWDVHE
Outline: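 Readout: fluorescent reporter mRNA fragments resolved by capillary electrophoresis after RT-PCR. System: transiently transfected human HepG2, exogenous LXRb-Gal4 chimera driving GAL4-UAS reporter, 24 h dosing. Activity fitted upward against DMSO baseline.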

[5] = molecular target: human Peroxisome Proliferator-activated Receptor delta (PPARd), PPARD (gene 5467) (UniProt Q03181); test: ATG_PPARd_TRANS: Attagene TRANS-FACTORIAL HepG2 Assay for human Peroxisome Proliferator-activated Receptor delta (PPARd) (AID 2283002)
Chain of human Peroxisome Proliferator-activated Receptor delta (PPARd), PPARD (gene 5467) (Q03181 whole entry, looked up, the tested form may be a part): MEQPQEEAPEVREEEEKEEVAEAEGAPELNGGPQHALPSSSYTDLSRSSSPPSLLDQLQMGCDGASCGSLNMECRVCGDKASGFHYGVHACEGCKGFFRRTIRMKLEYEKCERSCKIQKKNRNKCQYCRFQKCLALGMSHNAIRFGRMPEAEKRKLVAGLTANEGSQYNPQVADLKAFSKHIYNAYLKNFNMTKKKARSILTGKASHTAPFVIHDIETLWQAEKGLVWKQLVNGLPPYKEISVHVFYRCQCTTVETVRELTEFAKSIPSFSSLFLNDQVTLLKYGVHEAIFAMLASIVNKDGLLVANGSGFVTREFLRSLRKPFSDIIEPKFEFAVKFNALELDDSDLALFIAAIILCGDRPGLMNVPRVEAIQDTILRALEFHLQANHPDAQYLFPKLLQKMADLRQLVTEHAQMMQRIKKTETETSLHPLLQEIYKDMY
Outline: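 Fluorescence from capillary electrophoresis of labelled RT-PCR reporter fragments gives the signal; DMSO sets baseline. Cells: HepG2 transiently carrying GAL4-UAS reporter units plus chimeric nuclear receptor-Gal4 proteins, exposed to chemicals for 24 h.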

[6] = molecular target: Nuclear receptor subfamily 1 group I member 2 (Homo sapiens) (UniProt O75469); test: ATG_PXR_TRANS: Attagene TRANS-FACTORIAL HepG2 Assay for human Pregnane X Receptor (PXR) (AID 2283008)
Chain of Nuclear receptor subfamily 1 group I member 2 (Homo sapiens) (O75469 whole entry, looked up, the tested form may be a part): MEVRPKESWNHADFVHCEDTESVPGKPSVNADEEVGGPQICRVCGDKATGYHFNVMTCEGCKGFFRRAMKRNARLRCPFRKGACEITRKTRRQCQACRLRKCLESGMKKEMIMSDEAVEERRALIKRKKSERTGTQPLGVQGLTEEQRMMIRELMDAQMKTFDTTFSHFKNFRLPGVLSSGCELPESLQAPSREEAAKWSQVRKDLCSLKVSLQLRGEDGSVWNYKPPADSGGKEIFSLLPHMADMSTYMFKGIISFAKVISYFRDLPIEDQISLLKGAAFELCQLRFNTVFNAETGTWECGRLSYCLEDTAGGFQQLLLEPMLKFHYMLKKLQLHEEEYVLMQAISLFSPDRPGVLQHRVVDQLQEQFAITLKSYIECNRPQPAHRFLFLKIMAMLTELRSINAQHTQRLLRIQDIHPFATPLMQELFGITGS
Outline: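 HepG2 transfected (FuGene 6) with GAL4-UAS reporter units + PXR-Gal4 chimera; dosed 24 h. Total RNA → oligo(dT) RT → PCR → 6-FAM primer extension → HpaI cut → CE. Gain-of-signal vs DMSO.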

[7] = molecular target: human Thyroid Receptor alpha (THRa1), THRA (gene 7067) (UniProt P10827); test: ATG_THRa1_TRANS: Attagene TRANS-FACTORIAL HepG2 Assay for human Thyroid Receptor alpha (THRa1) (AID 2283014)
Chain of human Thyroid Receptor alpha (THRa1), THRA (gene 7067) (P10827 whole entry, looked up, the tested form may be a part): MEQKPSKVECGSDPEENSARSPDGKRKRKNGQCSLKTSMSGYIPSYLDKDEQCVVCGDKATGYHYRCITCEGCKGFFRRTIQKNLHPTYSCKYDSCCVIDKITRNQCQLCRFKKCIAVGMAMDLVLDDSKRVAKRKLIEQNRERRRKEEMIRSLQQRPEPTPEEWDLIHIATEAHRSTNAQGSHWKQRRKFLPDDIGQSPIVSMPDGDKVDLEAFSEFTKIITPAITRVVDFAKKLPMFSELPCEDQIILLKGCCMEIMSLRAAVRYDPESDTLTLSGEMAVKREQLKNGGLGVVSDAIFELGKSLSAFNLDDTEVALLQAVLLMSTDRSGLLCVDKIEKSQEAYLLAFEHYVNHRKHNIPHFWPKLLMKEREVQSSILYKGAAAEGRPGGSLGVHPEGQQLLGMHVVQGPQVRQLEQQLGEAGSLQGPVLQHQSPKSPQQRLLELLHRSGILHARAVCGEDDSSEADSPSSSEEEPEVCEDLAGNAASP
Outline: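 HepG2 cells transiently transfected with chimeric NR-Gal4 and GAL4-UAS reporter units, dosed 24 h. Reporter mRNA quantified by RT-PCR, fluorescent labeling, HpaI digestion and capillary electrophoresis; gain-of-signal fit versus DMSO.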

[8] = molecular target: human Vitamin D Receptor (VDR), VDR (gene 7421) (UniProt P11473); test: ATG_VDR_TRANS: Attagene TRANS-FACTORIAL HepG2 Assay for human Vitamin D Receptor (VDR) (AID 2283022)
Chain of human Vitamin D Receptor (VDR), VDR (gene 7421) (P11473 whole entry, looked up, the tested form may be a part): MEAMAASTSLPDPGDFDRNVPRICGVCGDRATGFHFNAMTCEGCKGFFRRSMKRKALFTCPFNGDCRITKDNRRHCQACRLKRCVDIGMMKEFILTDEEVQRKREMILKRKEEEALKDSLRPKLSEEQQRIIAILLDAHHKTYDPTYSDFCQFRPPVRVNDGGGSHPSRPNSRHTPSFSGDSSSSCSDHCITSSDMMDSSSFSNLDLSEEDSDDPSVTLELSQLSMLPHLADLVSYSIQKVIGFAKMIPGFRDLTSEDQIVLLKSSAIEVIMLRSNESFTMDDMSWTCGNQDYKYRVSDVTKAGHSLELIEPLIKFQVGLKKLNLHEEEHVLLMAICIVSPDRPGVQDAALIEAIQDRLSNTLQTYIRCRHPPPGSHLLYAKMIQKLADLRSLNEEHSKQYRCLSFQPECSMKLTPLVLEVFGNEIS
Outline: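 HepG2 cells were transiently transfected with GAL4-UAS reporter units and a chimeric VDR-Gal4 construct, then dosed for 24 hours. Reporter mRNA was quantified by RT-PCR, fluorescent labeling, HpaI digestion and capillary electrophoresis; gain of signal analysed vs DMSO.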

[9] = TOX21_p53_BLA_p3_viability: Viability Assessment in the Tox21 HCT-116 p53 Agonism Beta-lactamase Assay, Phase 3 (AID 2283593);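 note: cells exposed to compound for 16 h before reading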
Outline: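 HCT116 cells, 4000/well, dosed 5 h after plating by pin transfer (217-fold dilution from DMSO stock) and incubated 16 h at 37C, 5% CO2. Viability read as ATP luminescence with CellTiter-Glo after 30 min at room temperature.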

[10] = ATG_M_19_TRANS: Attagene TRANS-FACTORIAL HepG2 Assay for M19 Transcription Factor (Internal Marker) (AID 2282974); conditions: HepG2 Attagene TRANS-FACTORIAL M19 internal marker reporter
Outline: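 Fluorescence of 6-FAM-labelled reporter cDNA fragments, separated by capillary electrophoresis, served as the readout. These derived from HepG2 cells carrying transfected GAL4-UAS reporter units after 24 h dosing, with DMSO as negative control.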

[11] = ATG_GAL4_TRANS: Attagene TRANS-FACTORIAL HepG2 Assay for GAL4 (Internal Marker) (AID 2282976); conditions: HepG2 Attagene TRANS GAL4 internal marker reporter
Outline: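 Background-control readout: GAL4-UAS reporter transcript in transiently transfected HepG2 cells after 24 h compound exposure. Measured by RT-PCR, 6-FAM primer extension, HpaI digest and capillary electrophoresis; gain-of-signal fit versus DMSO.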

[12] = molecular target: Oxysterols receptor LXR-alpha (Homo sapiens) (UniProt Q13133); test: ATG_LXRa_TRANS: Attagene TRANS-FACTORIAL HepG2 Assay for human Liver X Receptor alpha (LXRa) (AID 2282980); conditions: HepG2 Attagene TRANS reporter, LXRa transactivation
Chain of Oxysterols receptor LXR-alpha (Homo sapiens) (Q13133 whole entry, looked up, the tested form may be a part): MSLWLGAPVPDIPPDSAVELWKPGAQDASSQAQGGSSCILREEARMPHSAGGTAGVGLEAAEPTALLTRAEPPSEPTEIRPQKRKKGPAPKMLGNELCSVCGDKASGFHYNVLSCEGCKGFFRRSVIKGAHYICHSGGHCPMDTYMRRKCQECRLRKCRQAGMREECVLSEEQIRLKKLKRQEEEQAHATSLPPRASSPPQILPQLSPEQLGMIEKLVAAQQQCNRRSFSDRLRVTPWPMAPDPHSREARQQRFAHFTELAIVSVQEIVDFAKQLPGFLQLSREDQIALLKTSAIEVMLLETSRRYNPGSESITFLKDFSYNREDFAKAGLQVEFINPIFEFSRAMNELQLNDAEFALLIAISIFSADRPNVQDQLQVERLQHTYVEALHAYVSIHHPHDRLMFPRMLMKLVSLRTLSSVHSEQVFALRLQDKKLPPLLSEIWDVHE
Outline: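 HepG2 cells transiently transfected with GAL4-UAS reporter units for chimeric NR-Gal4 proteins, exposed to chemicals for 24 h. Reporter mRNA quantified by RT-PCR and capillary electrophoresis; gain of signal fitted relative to DMSO.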

[13] = molecular target: human RAR-related Orphan Receptor beta (RORb), RORB (gene 6096) (UniProt Q92753); test: ATG_RORb_TRANS: Attagene TRANS-FACTORIAL HepG2 Assay for human RAR-related Orphan Receptor beta (RORb) (AID 2283010)
Outline: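 Multiplexed transcription-factor reporter assay: HepG2 cells transiently carrying NR-Gal4/GAL4-UAS constructs, 24 h treatment, mRNA quantified by RT-PCR plus capillary electrophoresis fluorescence; activity scored as induction over DMSO.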

[14] = ATG_XTT_Cytotoxicity: Cytotoxicity Assessment in the Attagene TRANS-FACTORIAL HepG2 Assay (AID 2283584)
Outline: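 HepG2 cells transiently transfected with GAL4-UAS multiple reporter units, dosed 24 h; cytotoxicity read by XTT as loss of signal versus DMSO baseline.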

[15] = TOX21_p53_BLA_p4_viability: Viability Assessment in the Tox21 HCT-116 p53 Agonism Beta-lactamase Assay, Phase 4 (AID 2283597);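 note: hits lower the luminescence signal meaning cytotoxicity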
Outline: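 4000 HCT116 cells per well; 5 h attachment; compounds from DMSO, 217-fold dilution; 16 h at 37C. Then CCF4-AM, 2 h RT, followed by CellTiter-Glo, 30 min RT, luminescence. Decrease = cytotoxicity.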

[16] = ACEA_ER_AUC_viability: ACEA Biosciences xCELLigence Real-Time Cell Analysis on Estrogen Receptor Agonism for Viability (AID 2283782);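 note: hit means loss of impedance signal meaning reduced cell growth or viability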
Outline: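 Read-out: real-time electrical impedance (RT-CES) area under curve, loss of signal taken as reduced viability, normalized to DMSO baseline. T-47D cells, charcoal-stripped serum medium, compounds up to 100 uM final, continuous exposure, 80 h.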

[17] = molecular target: Peroxisome proliferator-activated receptor gamma (Homo sapiens) (UniProt P37231); test: ATG_PPARg_TRANS: Attagene TRANS-FACTORIAL HepG2 Assay for human Peroxisome Proliferator-activated Receptor-gamma (PPARg) (AID 2283007)
Chain of Peroxisome proliferator-activated receptor gamma (Homo sapiens) (P37231 whole entry, looked up, the tested form may be a part): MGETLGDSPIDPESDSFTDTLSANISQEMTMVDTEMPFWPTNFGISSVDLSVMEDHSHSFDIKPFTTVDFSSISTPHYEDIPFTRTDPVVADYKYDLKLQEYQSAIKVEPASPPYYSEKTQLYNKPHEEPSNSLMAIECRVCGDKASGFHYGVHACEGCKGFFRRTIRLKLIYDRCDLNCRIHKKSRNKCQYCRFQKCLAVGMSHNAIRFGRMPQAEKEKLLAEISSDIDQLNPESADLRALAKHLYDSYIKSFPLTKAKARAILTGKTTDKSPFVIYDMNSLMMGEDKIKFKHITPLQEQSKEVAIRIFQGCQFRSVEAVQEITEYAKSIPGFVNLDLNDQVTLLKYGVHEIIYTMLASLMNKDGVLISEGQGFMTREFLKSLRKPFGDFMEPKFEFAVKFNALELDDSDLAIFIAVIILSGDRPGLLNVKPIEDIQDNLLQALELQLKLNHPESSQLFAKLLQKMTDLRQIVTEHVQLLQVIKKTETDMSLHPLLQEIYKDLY
Outline: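 Transient transfection of HepG2 with GAL4-UAS-driven reporter units; chemical dosing 24 h; total RNA → oligo(dT) RT → PCR with reporter primers → 6-FAM primer extension → HpaI digest 2 h 37 C → capillary electrophoresis. Positive direction vs DMSO.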

[18] = CCTE_Harrill_HTTr_Viability_MCF7: CCTE's 6-hour Cell Viability Assessment for the High-Throughput Transcriptomics (HTTr) Platform, in MCF-7 cells cultured in DMEM + 10% fetal bovine serum, Harrill Lab (AID 2284010; active = hit-call score of the fitted dose curve at least 0.9, where 1 is the maximum; inactive = score below 0.9)
Outline: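 Eight-point concentration series, six-hour exposure. Propidium iodide exclusion imaged to assess membrane integrity as a cytotoxicity readout; bidirectional fitting was done with DMSO as negative control and activity baseline.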

[19] = CCTE_Harrill_HTTr_Apoptosis_MCF7: CCTE's 6-hour Apoptosis Assessment for the High-Throughput Transcriptomics (HTTr) Platform, in MCF-7 cells cultured in DMEM + 10% fetal bovine serum, Harrill Lab (AID 2284011; active = hit-call score of the fitted dose curve at least 0.9, where 1 is the maximum; inactive = score below 0.9)
Outline: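 MCF-7 cells in DMEM + 10% FBS exposed 6 h to chemicals over an eight-point dilution series. Caspase-3/7 activation imaged by high-content CellEvent Green staining; fitted bidirectionally versus DMSO.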

[20] = molecular target: human RAR-related Orphan Receptor gamma (RORg), RORC (gene 6097) (UniProt P51449); test: ATG_RORg_TRANS: Attagene TRANS-FACTORIAL HepG2 Assay for human RAR-related Orphan Receptor gamma (RORg) (AID 2283011)
Chain of human RAR-related Orphan Receptor gamma (RORg), RORC (gene 6097) (P51449 whole entry, looked up, the tested form may be a part): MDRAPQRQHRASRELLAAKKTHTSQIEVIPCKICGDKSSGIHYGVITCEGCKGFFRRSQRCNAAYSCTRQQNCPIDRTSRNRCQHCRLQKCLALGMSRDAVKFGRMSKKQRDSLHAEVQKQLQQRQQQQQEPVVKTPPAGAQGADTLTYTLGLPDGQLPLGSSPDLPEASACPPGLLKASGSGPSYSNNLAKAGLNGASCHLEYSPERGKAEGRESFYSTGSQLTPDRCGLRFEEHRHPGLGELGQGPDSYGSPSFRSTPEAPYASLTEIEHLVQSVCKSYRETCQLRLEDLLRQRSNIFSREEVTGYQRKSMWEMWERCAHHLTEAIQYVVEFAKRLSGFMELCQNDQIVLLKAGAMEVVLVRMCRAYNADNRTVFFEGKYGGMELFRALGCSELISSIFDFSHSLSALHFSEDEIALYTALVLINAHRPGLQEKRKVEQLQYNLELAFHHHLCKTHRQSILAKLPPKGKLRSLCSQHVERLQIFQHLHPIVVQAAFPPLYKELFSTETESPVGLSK
Outline: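 HepG2 cells transiently transfected with GAL4-UAS reporter units and chimeric RORg-Gal4 construct; after 24 h chemical exposure, reporter mRNA measured by RT-PCR with fluorescent capillary electrophoresis, gain of signal fitted against DMSO.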

Measured: AC50

O=C1NC(=O)[C@@H]2CC=CC[C@H]12
inactive: [1] | [2] | [3] | [4] | [5] | [6] | [7] | [8] | [9]

CC1=CCCC(C)(C)C12CCC(C)O2 (configuration not stated)
inactive: [1] | [10] | [11] | [3] | [12] | [4] | [13] | [14] | [15]
active: [6] 2.53 µM | [16] 60.7 µM

COC(=O)CCSCCC(=O)OC
inactive: [1] | [10] | [2] | [3] | [4] | [7] | [14]

CN(C)Cc1cc(C(C)(C)C)c(O)c(C(C)(C)C)c1
inactive: [10] | [12] | [4] | [5] | [17] | [8] | [14] | [9] | [15]

c1ccc2c(c1)Oc1ccccc1S2
inactive: [10] | [2] | [5] | [6] | [7] | [8] | [9] | [15]

CC(C)CC(=O)O
inactive: [11] | [2] | [13] | [8] | [14] | [9] | [15] | [16] | [18] | [19]

C[C@H]1C[C@H]2[C@@H]3CCC4=CC(=O)C=C[C@]4(C)[C@@]3(F)[C@@H](O)C[C@]2(C)[C@@]1(O)C(=O)CO
inactive: [10] | [5] | [7] | [15] | [18] | [19]

Cc1ccccc1S(N)(=O)=O
inactive: [1] | [10] | [12] | [4] | [5] | [6] | [7] | [14] | [9] | [15] | [16]

CCCCCC1CCCC(=O)O1 (configuration not stated)
inactive: [1] | [10] | [2] | [3] | [12] | [5] | [17] | [8] | [14] | [15] | [16]

CCCCCCCCCCC1CO1 (configuration not stated)
inactive: [10] | [5] | [17] | [7] | [8] | [14]
active: [16] 32.9 µM

CC(=O)c1nccs1
inactive: [10] | [2] | [12] | [4] | [17] | [7] | [14] | [9]

O=C(OCc1ccccc1)c1ccccc1
active: [16] 76.8 µM
not listed: [3] | [4] | [5] | [9] | [13] | [15] | [20]
inactive: all other assays above

CCCC(=O)OC/C=C(\C)CCC=C(C)C
active: [16] 68.8 µM
inactive: [1] | [10] | [11] | [2] | [17] | [6] | [20] | [7] | [8] | [14]

COc1ccccc1OCC(O)CO (configuration not stated)
inactive: [10] | [5] | [6] | [20] | [7] | [16]
